For assay [1], the target named is Chromobox protein homolog 1 (Homo sapiens) (UniProt P83916). Kind of assay: qHTS Validation Assay for Inhibitors of HP1-beta Chromodomain Interactions with Methylated Histone Tails (AID 488953). Further: nearly all actives have a fitted effect of over 50% in size. Further: potency means the concentration at half of the fitted maximal effect. Put shortly: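 AlphaScreen proximity signal from streptavidin donor and nickel chelate acceptor beads (final 10 ug/mL) after 30 min dark incubation. Compounds had 30 min at room temperature with preformed complex of 50 nM HP1-beta and 50 nM b-H3(1-18)K9me3 in PBS pH 7.4 with 0.01% Tween-20.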
Chromobox protein homolog 1 (Homo sapiens), sequence (P83916 whole entry, looked up): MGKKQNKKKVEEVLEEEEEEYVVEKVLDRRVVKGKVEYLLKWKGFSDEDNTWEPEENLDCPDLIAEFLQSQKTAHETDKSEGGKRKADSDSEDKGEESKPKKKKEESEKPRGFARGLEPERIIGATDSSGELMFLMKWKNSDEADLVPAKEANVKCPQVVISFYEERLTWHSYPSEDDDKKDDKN

The target of assay [2] is Transient receptor potential cation channel subfamily V member 1 (Homo sapiens) (UniProt Q8NER1). The experiment in a line: HTS Assay for Compounds that Act as Enhancers of the Vanilloid Receptor 1 (AID 488979). Put shortly:
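TRPV1-expressing cells loaded with Fluo-8 calcium dye; compounds added and calcium influx read kinetically for 3 min (agonist phase), then capsaicin at EC20 added and read 2 min more for enhancement. Fluorescence ex 480/em 520 nm.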

Assay [3] concerns the target Thyrotropin receptor (Homo sapiens) (UniProt P16473). The experiment in a line: qHTS Assay for Antagonists of the Thyroid Stimulating Hormone Receptor (AID 488980). Further: series mostly up to about 58 µM. Put shortly:
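TSHR-transfected HEK293 cells (2000/well) in HEPES-buffered HBSS with 70 uM RO 20-1724 were stimulated with 4 nM TSH (EC80, final) in the presence of compound. cAMP was measured by HTRF competition after lysis and 30 min at RT.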

Assay [4] deals with D(1A) dopamine receptor (Homo sapiens) (UniProt P21728). The experiment in a line: HTS Assay for Allosteric Agonists of the Human D1 Dopamine Receptor: Primary Screen for Agonists (AID 488981). Further: potency means the concentration at half of the fitted maximal effect. Put shortly: (§1)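 Tetracycline-induced HEK293 T-REx cells force-coupled to calcium signalling were incubated overnight at 30 C and dye-loaded at room temperature. Calcium flux over 180 s after compound addition flagged agonists; a further 180 s read after EC20 dopamine flagged potentiators.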
D(1A) dopamine receptor (Homo sapiens), sequence (P21728 whole entry, looked up): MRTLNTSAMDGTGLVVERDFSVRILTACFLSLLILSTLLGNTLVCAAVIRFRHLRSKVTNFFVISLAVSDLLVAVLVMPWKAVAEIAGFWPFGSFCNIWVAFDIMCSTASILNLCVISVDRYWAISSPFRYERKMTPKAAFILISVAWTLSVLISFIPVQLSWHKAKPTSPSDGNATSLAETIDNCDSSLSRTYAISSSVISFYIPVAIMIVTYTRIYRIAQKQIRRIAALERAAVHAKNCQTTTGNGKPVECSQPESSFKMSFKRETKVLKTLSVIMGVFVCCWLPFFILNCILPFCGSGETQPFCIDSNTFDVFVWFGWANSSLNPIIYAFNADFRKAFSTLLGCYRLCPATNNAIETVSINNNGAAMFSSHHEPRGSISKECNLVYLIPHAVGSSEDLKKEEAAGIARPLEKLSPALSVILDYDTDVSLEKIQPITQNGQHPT

Assay [5] has the same target. The experiment in a line: HTS Assay for Allosteric Agonists of the Human D1 Dopamine Receptor: Primary Screen for Potentiators (AID 488982). An outline of the steps:
as §1

For assay [6] the target is unchanged. Kind of assay: HTS Assay for Allosteric Agonists of the Human D1 Dopamine Receptor: Primary Screen for Antagonists (AID 488983).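 Further: calcium flux response to an EC80 dopamine challenge measured with no-wash dye; nearly all actives have a fitted effect of over 65% in size.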 Further: potency means the concentration at half of the fitted maximal effect. Put shortly: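 Calcium-flux read-out in inducible HEK293 T-REx cells expressing D1, dye-loaded 30–90 min at room temperature. Kinetic reads: 180 s after compound (agonist phase), then 180 s after an EC80 dopamine challenge.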
A short description of assay [7]: Validation screen for small molecules that induce genotoxicity in human embryonic kidney (HEK293T) cells expressing luciferase-tagged ELG1 (AID 493106). An outline of the steps:
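ELG1-luciferase reporter readout (ONE-Glo, 30 min, room temperature) after 16 hr compound treatment at 37 °C of HEK293T cells at 2,000 per well. Rising luminescence flags genotoxic stress.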

For assay [8], the target named is ATPase family AAA domain-containing protein 5 (Homo sapiens) (UniProt Q96QE3). The experiment in a line: Validation screen for small molecules that inhibit ELG1-dependent DNA repair in human embryonic kidney (HEK293T) cells expressing luciferase-tagged ELG1 (AID 493107). Further: nearly all actives have a fitted effect of over 70% in size. Further: potency means the concentration at half of the fitted maximal effect. An outline of the steps: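 Luciferase read-out, ONE-Glo, 30 min at room temperature, follows 16 h co-exposure at 37 C of compound and the DNA-damaging agent 5-fluorouridine. Cells: HEK293T with ELG1-luciferase fusion, 2,000 per well, DMSO as vehicle.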

In assay [9] the target is ATP-dependent 6-phosphofructokinase (Trypanosoma brucei brucei) (UniProt O15648). Kind of assay: qHTS Assay to Find Inhibitors of T. brucei phosphofructokinase: hit validation (AID 492961).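 Further: luminescence reports ADP formed as PFK phosphorylates fructose-6-phosphate with ATP; series mostly up to about 51 µM.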 An outline of the steps:
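Percent activity derived from corrected luminescence, normalized between 0x and 1x enzyme controls, then fitted to concentration-response curves. Conditions: 1.25 nM PFK, 0.1 mM ATP, 0.5 mM F6P, 45 min RT.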
(In qHTS, concentration-response curves come from the screen itself.)

In assay [10] the target is Methanococcus maripaludis chaperonin (MmCpn) (UniProt Q6LX38). The experiment in a line: High-Throughput Screening for Modulators of Cytosolic Chaperonin Activity: MmCpn Primary Screen (AID 488978).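 Further: 50 nM MmCpn enzyme hydrolysing 30 µM ATP at 37 °C.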 An outline of the steps: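 MmCpn at 50 nM final was preincubated 5 min at RT with compound. ATP was then added at 30 uM final for 10 min at 37 C. ADP formed was detected by Transcreener HTRF (665/590 nm).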
Methanococcus maripaludis chaperonin (MmCpn), sequence (Q6LX38 1-543): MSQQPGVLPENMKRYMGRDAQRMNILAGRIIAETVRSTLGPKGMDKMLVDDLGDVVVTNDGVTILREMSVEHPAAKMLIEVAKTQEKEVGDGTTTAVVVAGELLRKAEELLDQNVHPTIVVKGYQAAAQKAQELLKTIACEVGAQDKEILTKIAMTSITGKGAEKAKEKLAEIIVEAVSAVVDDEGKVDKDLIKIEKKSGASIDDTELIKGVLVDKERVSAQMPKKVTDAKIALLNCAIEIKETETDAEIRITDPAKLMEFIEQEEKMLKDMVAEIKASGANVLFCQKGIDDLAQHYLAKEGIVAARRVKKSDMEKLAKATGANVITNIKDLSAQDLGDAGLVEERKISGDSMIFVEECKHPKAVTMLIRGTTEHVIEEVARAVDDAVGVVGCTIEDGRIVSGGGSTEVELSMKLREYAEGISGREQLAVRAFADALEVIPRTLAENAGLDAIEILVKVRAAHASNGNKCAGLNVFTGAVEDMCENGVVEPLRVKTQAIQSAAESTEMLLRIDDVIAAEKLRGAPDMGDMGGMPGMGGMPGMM

Structures are written as SMILES. Inconclusive results are not listed. The source made the active and inactive calls. The call rests on the fitted dose curve; in most records, active means well fitted curve in the direction sought with a large enough effect; inconclusive means small, poorly fitted or top-dose-only effect, or another doubt; inactive means no such curve, though single readings can be large; an effect the other way counts as inactive or inconclusive.

Thyrotropin receptor (Homo sapiens), sequence (P16473 whole entry, looked up): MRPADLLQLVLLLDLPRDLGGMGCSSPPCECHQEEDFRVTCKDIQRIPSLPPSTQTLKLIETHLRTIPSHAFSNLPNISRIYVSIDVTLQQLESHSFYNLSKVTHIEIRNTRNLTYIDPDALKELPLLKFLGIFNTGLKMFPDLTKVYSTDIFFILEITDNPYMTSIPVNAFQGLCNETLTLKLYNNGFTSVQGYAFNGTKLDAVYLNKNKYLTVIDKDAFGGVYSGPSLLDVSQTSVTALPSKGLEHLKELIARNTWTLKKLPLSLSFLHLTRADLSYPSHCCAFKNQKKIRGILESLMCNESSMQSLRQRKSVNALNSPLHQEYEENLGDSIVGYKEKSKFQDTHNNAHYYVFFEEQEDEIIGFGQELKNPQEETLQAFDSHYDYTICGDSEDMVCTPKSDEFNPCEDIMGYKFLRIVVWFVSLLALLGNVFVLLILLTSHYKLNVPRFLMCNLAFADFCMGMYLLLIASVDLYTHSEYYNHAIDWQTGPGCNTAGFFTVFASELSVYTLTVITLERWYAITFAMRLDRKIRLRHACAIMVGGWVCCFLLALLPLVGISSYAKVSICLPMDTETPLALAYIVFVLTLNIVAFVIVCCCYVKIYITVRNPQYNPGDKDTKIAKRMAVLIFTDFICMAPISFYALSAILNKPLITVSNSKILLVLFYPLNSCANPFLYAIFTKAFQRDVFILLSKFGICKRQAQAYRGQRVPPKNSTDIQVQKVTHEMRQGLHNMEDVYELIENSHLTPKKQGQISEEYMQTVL
Transient receptor potential cation channel subfamily V member 1 (Homo sapiens), sequence (Q8NER1 whole entry, looked up): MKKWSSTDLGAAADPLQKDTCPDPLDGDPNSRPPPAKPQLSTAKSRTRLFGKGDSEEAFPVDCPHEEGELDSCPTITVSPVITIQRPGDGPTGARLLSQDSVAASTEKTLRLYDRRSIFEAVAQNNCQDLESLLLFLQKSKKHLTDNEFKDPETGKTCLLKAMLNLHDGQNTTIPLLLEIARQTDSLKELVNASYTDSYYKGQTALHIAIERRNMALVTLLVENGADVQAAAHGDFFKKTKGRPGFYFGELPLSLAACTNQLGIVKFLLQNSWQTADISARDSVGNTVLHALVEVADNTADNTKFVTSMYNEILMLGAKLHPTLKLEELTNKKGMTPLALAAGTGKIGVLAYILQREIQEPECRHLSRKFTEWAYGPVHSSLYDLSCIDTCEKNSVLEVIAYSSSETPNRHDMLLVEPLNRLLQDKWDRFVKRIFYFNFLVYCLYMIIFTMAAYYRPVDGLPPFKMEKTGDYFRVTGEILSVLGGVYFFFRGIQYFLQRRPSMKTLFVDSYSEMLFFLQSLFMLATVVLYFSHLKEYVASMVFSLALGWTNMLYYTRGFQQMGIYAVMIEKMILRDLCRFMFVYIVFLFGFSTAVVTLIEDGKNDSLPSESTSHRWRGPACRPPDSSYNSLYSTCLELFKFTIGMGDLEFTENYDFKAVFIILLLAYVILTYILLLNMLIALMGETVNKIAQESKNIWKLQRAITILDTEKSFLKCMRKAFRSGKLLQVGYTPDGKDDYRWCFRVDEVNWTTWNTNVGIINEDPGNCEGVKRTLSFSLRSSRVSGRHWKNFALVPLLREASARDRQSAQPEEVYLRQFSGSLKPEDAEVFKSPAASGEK
ATP-dependent 6-phosphofructokinase (Trypanosoma brucei brucei), sequence (O15648 whole entry, looked up): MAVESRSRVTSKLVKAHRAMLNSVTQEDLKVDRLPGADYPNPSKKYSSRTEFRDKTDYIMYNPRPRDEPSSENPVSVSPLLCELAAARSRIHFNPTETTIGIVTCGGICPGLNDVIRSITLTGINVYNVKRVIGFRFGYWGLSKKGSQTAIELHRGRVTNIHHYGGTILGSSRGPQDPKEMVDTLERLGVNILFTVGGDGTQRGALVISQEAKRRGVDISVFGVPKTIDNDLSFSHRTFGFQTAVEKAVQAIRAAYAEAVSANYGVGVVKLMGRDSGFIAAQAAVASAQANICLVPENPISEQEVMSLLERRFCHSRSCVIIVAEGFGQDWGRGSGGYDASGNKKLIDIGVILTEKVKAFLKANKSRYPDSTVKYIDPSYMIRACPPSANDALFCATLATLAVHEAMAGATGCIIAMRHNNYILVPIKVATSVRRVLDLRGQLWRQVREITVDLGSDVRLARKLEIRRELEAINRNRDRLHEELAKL

Regarding `Cc1ccc(S(=O)(=O)NC(=O)NN2CCCCCC2)cc1`, the Potency result in assay [1], in assay [4], in [5], in [6], in assay [7] and in [8] was “inactive” in each case. For the same compound, the outcome in [2] and in assay [3] was inactive.
Turning to `NC/C=C/C(=O)O`, the Potency result in [1], in [4], in assay [5], in [6], in assay [7] and in assay [8] was “inactive” throughout. Further, the outcome in assay [2] and in assay [9] was inactive.
Take `CC1=C(C)C(=O)C(CCCCC#CCCCC#CCO)=C(C)C1=O`: the Potency in assay [1] was 31.6 µM (active). Moreover, the result in assay [2] and in [9] was inactive. Also, the Potency entry in [4], in [5], in assay [6] and in assay [7] was “inactive” in each case.
As for `CC(C)(C)NCC(O)c1cc(O)cc(O)c1` (stereo not drawn), the Potency entry in assay [1], in assay [4], in assay [5], in [6], in assay [7] and in assay [8] was “inactive” throughout. For the same compound, the outcome in [2] and in [3] was inactive.
Turning to `COc1ccc(CCN(C)CCCC(C#N)(c2cc(OC)c(OC)c(OC)c2)C(C)C)cc1OC` (stereo not drawn), the Potency result in assay [1], in assay [4], in [5], in assay [6], in [7] and in [8] was “inactive” each time. In addition, the outcome in [2] was inactive.
On to `CN(C)C(=O)Oc1ccc[n+](C)c1`, for which the compound was called inactive in assay [10], in assay [2], in assay [3] and in assay [9]. The Potency result in [4], in assay [5], in assay [6] and in assay [7] was “inactive” each time.
Regarding `COc1ccc([C@@H]2Sc3ccccc3N(CCN(C)C)C(=O)[C@@H]2OC(C)=O)cc1`, the Potency result in [1], in [4], in assay [7] and in [8] was “inactive” each time. The result in [9] was inactive.
For `O=C1NCN(c2ccccc2)C12CCN(CCCC(c1ccc(F)cc1)c1ccc(F)cc1)CC2`, the Potency is 39.8 µM (active) in assay [1] and 25.9 µM (active) in [8]. For the same compound, the result in [2] and in assay [3] was inactive. In addition, the Potency result in [4], in [5] and in assay [7] was “inactive” throughout.
`COc1cc2c(cc1OC)-c1cc(=Nc3c(C)cc(C)cc3C)n(C)c(=O)n1CC2`: the values for the Potency in assay [1] and in assay [8] were 35.5 µM (active) and 13 µM (active), respectively. The outcome in assay [2] and in assay [9] was inactive. The Potency result in assay [4], in assay [5] and in assay [7] was “inactive” in each case.
As to `CCCN(CCC)CCc1cccc2c1CC(=O)N2`, the Potency entry in assay [1], in [4], in [5], in assay [7] and in assay [8] was “inactive” each time. Moreover, the result in [2] and in assay [3] was inactive.
Take `CC(=O)[C@@]1(O)CC[C@H]2[C@@H]3CCC4=CC(=O)CC[C@]4(C)[C@H]3CC[C@@]21C`: the Potency result in assay [1], in assay [4], in [5], in assay [6], in assay [7] and in assay [8] was “inactive” each time. Also, in [9], the compound was called inactive.
`CCN1CCc2nc(N)oc2CC1`: the Potency entry in assay [1], in [4], in [5], in assay [6], in assay [7] and in assay [8] was “inactive” throughout. The outcome in assay [2], in [3] and in assay [9] was inactive.
As to `CCn1cc(C(=O)O)c(=O)c2cc3c(cc21)OCO3`, the compound was called inactive in assay [10], in assay [2] and in assay [3]. The Potency result in assay [4], in assay [5], in assay [6], in assay [7] and in [8] was “inactive” each time.
Take `CCCNC(C)C(=O)Nc1ccccc1C` (stereo not drawn): the compound was called inactive in assay [10], in assay [2] and in [3]. The Potency entry in assay [4], in assay [5], in assay [6], in [7] and in [8] was “inactive” throughout.
With `N[C@@H](COP(=O)(O)O)C(=O)O`, the Potency result in [1], in [4], in [5], in [7] and in assay [8] was “inactive” each time. Also, the result in assay [2] and in assay [3] was inactive.
In the case of `CCCCNc1ccc(C(=O)OCCN(C)C)cc1`, the Potency entry in assay [1], in assay [4], in assay [5], in assay [6], in assay [7] and in assay [8] was “inactive” in each case. Besides, the outcome in assay [2], in [3] and in [9] was inactive.
Take `C[C@@H](O)[C@H]1C(=O)N2C(C(=O)O)=C(SCCN=CN)C[C@H]12`: the Potency entry in [1], in assay [4], in assay [5], in [7] and in assay [8] was “inactive” throughout.
As to `OCCN1CCN(CC/C=C2/c3ccccc3Sc3ccc(C(F)(F)F)cc32)CC1`, the Potency in assay [1] is 35.5 µM (active). The result in [3] and in [9] was inactive. Moreover, the Potency result in assay [4], in assay [5] and in assay [7] was “inactive” in each case.
Turning to `CCc1cccc(N(C)C(N)=Nc2cccc3ccccc23)c1`, the Potency in [1] is 0.0075 µM (active). Also, the call in assay [3] and in [9] was inactive. In addition, the Potency entry in assay [5], in assay [6] and in assay [7] was “inactive” each time.
Turning to `CCN(CC)CCNC(=O)c1cc(S(C)(=O)=O)ccc1OC`, the Potency entry in assay [1], in assay [4], in assay [5], in assay [7] and in assay [8] was “inactive” throughout. Further, the result in assay [2], in assay [3] and in [9] was inactive.
For `OCCN1CCN(CCCN2c3ccccc3C=Cc3ccccc32)CC1`, the result in assay [10], in assay [2], in [3] and in [9] was inactive. Also, the Potency result in [4], in [5], in assay [7] and in assay [8] was “inactive” in each case. Besides, the Potency in assay [6] was 11.2 µM (active).
`NS(=O)(=O)c1cc2c(cc1Cl)NC(C1CC3C=CC1C3)NS2(=O)=O` (stereo not drawn): the Potency result in [1], in assay [4], in assay [7] and in assay [8] was “inactive” in each case. In addition, the outcome in assay [2] was inactive.
Regarding `CCn1ccnc1CC1COc2ccccc2O1` (stereo not drawn), the Potency result in assay [1], in assay [4], in assay [5], in assay [6] and in assay [7] was “inactive” in each case. Also, the result in assay [2] was inactive.
On to `CNCCC(Oc1ccccc1OC)c1ccccc1` (stereo not drawn), for which the Potency entry in [1], in assay [4], in [5], in assay [7] and in assay [8] was “inactive” in each case. For the same compound, the outcome in assay [2] was inactive.
On to `CN/C(=C\[N+](=O)[O-])NCCSCc1ccc(CN(C)C)o1`, for which the compound was classed as inactive in assay [10], in assay [2] and in [3]. Moreover, the Potency entry in [4], in assay [5], in assay [6], in [7] and in [8] was “inactive” each time.
For the compound `Cc1ccc(/C(=C\CN2CCCC2)c2ccccn2)cc1`, the Potency result in assay [1], in assay [4], in assay [5], in assay [6], in assay [7] and in assay [8] was “inactive” in each case. The outcome in [3] and in [9] was inactive.
Take `CC(=O)OC(C)C[N+](C)(C)C` (stereo not drawn): the Potency result in assay [1], in [4], in assay [5], in assay [6], in [7] and in assay [8] was “inactive” throughout. Besides, the result in assay [2] was inactive.
On to `CCNC(=O)N1CCN(CCCC(c2ccc(F)cc2)c2ccc(F)cc2)CC1`, for which the outcome in assay [10], in assay [3] and in assay [9] was inactive. For the same compound, the Potency in assay [4] was 15.8 µM (active). Further, the Potency result in assay [5], in assay [7] and in [8] was “inactive” in each case.
As for `C[C@H](CS)C(=O)N1CCC[C@H]1C(=O)O`, the result in assay [3] and in assay [9] was inactive. Besides, the Potency result in [4], in [5], in assay [6], in assay [7] and in assay [8] was “inactive” throughout.

These data come from PubChem BioAssay (NCATS).
